Reference: PubChem BioAssay AID720553 (National Center for Advancing Translational Sciences (NCATS), 2013)
The campaign covered roughly 340,000 compounds. About 3,300 (0.97%) were called active.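 How the source made its calls: active means maximum activity change below -70%; inconclusive means maximum activity change from -70% to -50%; inactive means maximum activity change above -50%.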 Many of the other results were omitted from the sample, so actives are more common in it than they were.

tested on: Potassium voltage-gated channel subfamily H member 2, brain isoform KCNH2 3.1 (human); experiment: qHTS for Inhibitors of KCHN2 3.1: Mutant qHTS; details: U2OS KCNH2 3.1, thallium flux FluxOr; stronger effect = lower value
Method in brief: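 FluxOr-based Tl+ influx in U2OS cells transduced with KCNH2 3.1 virus; rate constants normalized to DMSO controls.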
On the % scale 0 is the no-effect control and ±100 the full control effect.

| SMILES | activity change |
| --- | --- |
| Cc1ccc(OCc2nnc(SC3CCc4ccccc4C3=O)n2C)cc1 (configuration not stated) | -114% (active) |
| CCOc1cc(/C=N/Nc2cc(C)nc3ccc(C)cc23)ccc1O | -2.46% (inactive) |
| CCOC(=O)c1cc(-c2sc(NC(=O)c3ccccc3)nc2C)n(CCO)n1 | -0.33% (inactive) |
| CNC(=O)C1CN(C(=O)c2cccc(S(=O)(=O)N3CCc4ccccc43)c2)c2ccccc2O1 (configuration not stated) | -2.85% (inactive) |
| CN(C)C1=NC[C@H](Cc2ccccc2)N1CCc1ccc(F)cc1 | -104% (active) |
| O=Cc1cn(CCOc2ccc(F)cc2)c2ccccc12 | -5.46% (inactive) |
| COc1ccc(C(=O)OCC(=O)Nc2cc(C)on2)cc1F | -0.754% (inactive) |
| CC(=O)Nc1ccc(C=Cc2ccc([N+](=O)[O-])cc2)cc1 | -16.2% (inactive) |
| CCCCN1CC(C)(C)[C@H](CC(=O)Nc2ccc(Br)cc2)C1=O | 5.46% (inactive) |
| O=C(Nc1ccc(N2CCOCC2)c(Cl)c1)c1ccc(S(=O)(=O)N2CCOCC2)cc1 | -3.05% (inactive) |
| CCn1c(CNS(=O)(=O)c2ccc(Cl)cc2)n[nH]c1=S | -7.51% (inactive) |
| CC(C)(C)c1ccc(C(=O)NCc2nnc(SCC(=O)N3CCCc4ccccc43)n2-c2ccccc2)cc1 | -6.73% (inactive) |
| Cc1nc2nc[nH]n2c(=O)c1NC(=O)c1cccc(OCC(C)C)c1 | -182% (active) |
| COc1cc(C(=O)NC2CCN(Cc3ccccc3)CC2)cc(Cl)c1OC(C)C | -16.6% (inactive) |
| CC(=O)Nc1ccc2c3c(ccc([N+](=O)[O-])c13)CC2 | -19% (inactive) |
| Cc1cccc(C(=O)C(O)(c2ccccc2)C2CCCCC2=O)c1 (configuration not stated) | -14.9% (inactive) |
| COc1ccc(F)c(-c2nc(CN3CCC(c4ccccc4)CC3)c(C)o2)c1 | -31.2% (inactive) |
| CCc1cc(C(=O)N(CC)CC(=O)Nc2c(F)cccc2F)sc1C | 6.15% (inactive) |
| O=[N+]([O-])c1ccc(C(S(=O)(=O)Cc2ccccc2)S(=O)(=O)Cc2ccccc2)cc1 | -21.9% (inactive) |
| Nc1cc(C(=O)N2CCN(c3ccccc3Cl)CC2)ccc1N1CC2CC(C1)c1cccc(=O)n1C2 (configuration not stated) | 6.28% (inactive) |
| COc1ccc(CN2CCC(c3nc4ccc(Cl)cc4[nH]3)CC2)cc1 | -98.1% (active) |

| SMILES | activity change |
| --- | --- |
| O=C(NC1CCN(Cc2ccccc2)CC1)c1ccc(Oc2cc(Cl)cc(Cl)c2)o1 | -84.5% (active) |
| CC(C)c1cc(C(=O)N(C)C2CCCN(Cc3ccccc3F)C2)n(C)n1 (configuration not stated) | -13.2% (inactive) |
| Cc1ccc2nc(N(CCN(C)C)C(=O)C3=COCCO3)sc2c1 | -3.64% (inactive) |
| Cn1cc(CN2CCC(C(O)CCc3ccccc3)CC2)c(-c2ccccc2F)n1 (configuration not stated) | -8.61% (inactive) |
| CCOC(=O)N1CCN(Cc2nc3cc(NC(C)=O)ccc3n2C)CC1 | 8.13% (inactive) |
| CC1C(=O)N(Cc2cn(CC3CCCCC3)nn2)CCS(=O)(=O)N1Cc1ccc(-c2cccc(N(C)C)c2)cc1 (configuration not stated) | -6.27% (inactive) |
| CC(=O)Nc1ccc(SCC(=O)NC(=O)c2ccc(Cl)cc2)cc1 | -9.69% (inactive) |
| Cc1ccc(C(c2nnnn2CS(=O)(=O)c2ccc(C)cc2)N2CCC(C)CC2)cc1 (configuration not stated) | -72.8% (active) |
| Cc1ccc(-c2ccc(CN3C(C)C(=O)N(Cc4cn(CCC5OCCCO5)nn4)CCS3(=O)=O)cc2)cc1 (configuration not stated) | -4.85% (inactive) |
| COC(=O)c1c(NC(=O)c2ccccc2F)sc2c1C(C(=O)OC)CC2 (configuration not stated) | -2.07% (inactive) |
| CC(C)(C)n1nnnc1C(c1ccc(Cl)cc1)N1CCSCC1 (configuration not stated) | -3.03% (inactive) |
| NC1=NC[C@@H](Cc2ccc(O)cc2)N1CC1CCCCC1 | 19% (inactive) |
| c1ccc(C2c3[nH]c4ccccc4c3CCN2Cc2cccn2-c2cccnc2)nc1 (configuration not stated) | 7.54% (inactive) |
| COc1ccc(C(=O)N2CCC(C(=O)Nc3ccc(C)cc3)CC2)cc1 | -27% (inactive) |
| COc1ccc(N2CC(NS(=O)(=O)c3ccc4ccccc4c3)CC2=O)cc1 (configuration not stated) | -102% (active) |
| Cc1[nH]c2ccccc2c1CCN(Cc1cccs1)C(=S)NC(C)(C)C | -70.5% (active) |
| COc1cc(C(=O)N2CCN(C/C=C/c3ccccc3)CC2)cc(OC)c1C | -2.35% (inactive) |
| Cc1ccc2sc(N(CCN(C)C)C(=O)/C=C/c3cccs3)nc2c1C | -90.5% (active) |
| CCN(C(=O)COC(=O)CCOc1cccc(C)c1)c1c(N)n(Cc2ccccc2)c(=O)[nH]c1=O | 11.4% (inactive) |
| O=C(COc1ccc([N+](=O)[O-])cc1Cl)Nn1cnnc1 | -17.4% (inactive) |
| O=Nc1c(O)cc(O)c2ccccc12 | 4.37% (inactive) |
